For 36 compounds, inhibition results are on record in PubChem BioAssay AID624325 (Sanford-Burnham Center for Chemical Genomics, 2012).

The whole screen tested about 2,300 compounds, of which about 1,000 (43%) were called active. The set was probably picked from earlier hits. Only a sample is shown. Values without a mark were called inactive.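 Rule for the calls: active = compounds inhibiting the enzyme by at least 50% at 15 µM in any one of the replicates; inactive = the rest.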

The test deals with Fatty acid synthase (Homo sapiens) (UniProt P49327). The test can be described thus: FAS thioesterase domain inhibitors, confirmation, biochemical, fluorescence intensity, single concentration (AID 624325).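 Note: 0% = enzyme with DMSO only and 100% = wells lacking enzyme.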 The conditions noted are these: recombinant FAS-TE, OMFH fluorogenic substrate, at 15 µM, active compounds read high.
Fatty acid synthase (Homo sapiens), sequence (P49327 whole entry, looked up, the tested form may be a part): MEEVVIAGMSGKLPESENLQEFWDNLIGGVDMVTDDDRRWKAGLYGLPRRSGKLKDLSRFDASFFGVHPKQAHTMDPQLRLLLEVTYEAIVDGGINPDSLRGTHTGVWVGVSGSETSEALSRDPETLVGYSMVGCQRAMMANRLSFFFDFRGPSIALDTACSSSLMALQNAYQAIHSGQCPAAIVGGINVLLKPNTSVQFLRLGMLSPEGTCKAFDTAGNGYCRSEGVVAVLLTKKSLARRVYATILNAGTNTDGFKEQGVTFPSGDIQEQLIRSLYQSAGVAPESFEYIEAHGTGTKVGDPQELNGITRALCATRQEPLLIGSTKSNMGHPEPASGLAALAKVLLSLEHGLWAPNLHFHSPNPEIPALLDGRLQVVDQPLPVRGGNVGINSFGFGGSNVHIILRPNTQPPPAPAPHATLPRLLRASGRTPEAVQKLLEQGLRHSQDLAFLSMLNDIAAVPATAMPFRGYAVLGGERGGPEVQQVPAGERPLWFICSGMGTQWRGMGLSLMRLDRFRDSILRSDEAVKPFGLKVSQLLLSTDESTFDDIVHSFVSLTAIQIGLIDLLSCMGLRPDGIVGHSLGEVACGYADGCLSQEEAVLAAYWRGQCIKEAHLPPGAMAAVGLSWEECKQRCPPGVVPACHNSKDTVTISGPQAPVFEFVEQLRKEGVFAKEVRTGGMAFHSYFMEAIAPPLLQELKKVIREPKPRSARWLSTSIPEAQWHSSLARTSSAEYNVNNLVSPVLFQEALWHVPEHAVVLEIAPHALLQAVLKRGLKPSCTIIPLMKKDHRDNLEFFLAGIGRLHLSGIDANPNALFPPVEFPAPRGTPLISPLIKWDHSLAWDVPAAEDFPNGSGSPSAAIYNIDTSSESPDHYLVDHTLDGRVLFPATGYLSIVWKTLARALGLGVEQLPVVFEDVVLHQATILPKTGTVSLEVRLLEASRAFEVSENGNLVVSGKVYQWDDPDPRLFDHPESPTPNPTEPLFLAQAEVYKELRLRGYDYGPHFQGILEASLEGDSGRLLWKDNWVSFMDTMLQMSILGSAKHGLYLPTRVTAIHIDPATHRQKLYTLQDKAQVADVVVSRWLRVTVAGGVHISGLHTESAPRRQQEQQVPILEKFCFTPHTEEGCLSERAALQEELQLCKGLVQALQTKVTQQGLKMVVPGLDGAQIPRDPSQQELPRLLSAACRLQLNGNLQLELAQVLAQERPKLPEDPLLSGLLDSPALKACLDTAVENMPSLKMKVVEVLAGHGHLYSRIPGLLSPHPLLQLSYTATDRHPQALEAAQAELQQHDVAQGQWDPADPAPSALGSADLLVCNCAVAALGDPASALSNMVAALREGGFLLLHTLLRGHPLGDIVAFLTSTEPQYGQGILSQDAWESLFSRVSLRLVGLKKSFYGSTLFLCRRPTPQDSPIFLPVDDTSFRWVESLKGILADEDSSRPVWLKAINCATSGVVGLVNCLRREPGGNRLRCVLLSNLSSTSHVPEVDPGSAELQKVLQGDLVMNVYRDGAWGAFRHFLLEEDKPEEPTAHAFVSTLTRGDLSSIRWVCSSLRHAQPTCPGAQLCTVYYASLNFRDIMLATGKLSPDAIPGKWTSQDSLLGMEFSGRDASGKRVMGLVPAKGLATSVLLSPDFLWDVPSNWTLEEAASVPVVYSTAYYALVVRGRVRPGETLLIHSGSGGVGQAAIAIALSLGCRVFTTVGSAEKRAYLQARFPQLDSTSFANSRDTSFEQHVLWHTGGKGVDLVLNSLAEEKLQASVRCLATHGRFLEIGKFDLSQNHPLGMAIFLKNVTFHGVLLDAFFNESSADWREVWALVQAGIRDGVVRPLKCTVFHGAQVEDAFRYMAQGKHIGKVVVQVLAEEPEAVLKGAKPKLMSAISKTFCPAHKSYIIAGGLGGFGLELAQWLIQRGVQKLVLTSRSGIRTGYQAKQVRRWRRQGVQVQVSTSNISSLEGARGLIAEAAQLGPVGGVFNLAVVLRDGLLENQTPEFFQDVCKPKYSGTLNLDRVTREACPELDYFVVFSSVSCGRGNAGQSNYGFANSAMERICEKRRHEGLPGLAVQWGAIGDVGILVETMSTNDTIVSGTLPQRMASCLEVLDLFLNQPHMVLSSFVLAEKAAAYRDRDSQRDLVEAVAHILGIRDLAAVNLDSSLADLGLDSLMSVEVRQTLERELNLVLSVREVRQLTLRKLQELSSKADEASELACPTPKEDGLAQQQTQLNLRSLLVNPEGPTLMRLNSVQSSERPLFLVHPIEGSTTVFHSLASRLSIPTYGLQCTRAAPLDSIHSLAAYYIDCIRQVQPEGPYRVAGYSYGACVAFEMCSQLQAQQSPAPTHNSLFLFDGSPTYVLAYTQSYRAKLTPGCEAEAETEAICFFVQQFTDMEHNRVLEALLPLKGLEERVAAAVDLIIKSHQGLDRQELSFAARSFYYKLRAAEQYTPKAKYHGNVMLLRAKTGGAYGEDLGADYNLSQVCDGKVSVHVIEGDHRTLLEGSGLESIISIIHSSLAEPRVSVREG
In the case of `Cc1ccc(N2C(=O)C3N=NN(CC(=O)N4N=C(c5cccc6ccccc56)CC4c4ccccc4)C3C2=O)cc1` (stereo unspecified), the inhibition was 10.8%. Then `CC(NC(=O)Nc1cccc([N+](=O)[O-])c1)c1ccc2c(c1)OCO2` (stereo unspecified), with 84.4% (active); and `O=C(NCCCCc1ccccc1)C1CC(c2ccc([N+](=O)[O-])cc2)=NO1` (stereo unspecified), with 59.7% (active).

Consider `O=C1NC(Cc2ccccc2)c2nc3ccc(Br)cc3c(=O)n2-c2cc3ccccc3cc21` (stereo unspecified), for which the inhibition was 30.7%. Regarding `COc1ccc([N+](=O)[O-])cc1N(CC(O)Cn1nnc2ccccc21)S(=O)(=O)c1ccc(C)cc1` (stereo unspecified), the inhibition is 65.3% (active). For `O=C(CC(c1ccccc1)c1ccccc1)NCC(O)c1ccc([N+](=O)[O-])cc1` (stereo unspecified), the inhibition was 55.1% (active).

For the compound `O=C(NCc1ccco1)/C(=C\c1cccc([N+](=O)[O-])c1)NC(=O)c1ccco1`, the inhibition was 71.9% (active). Then `Cc1cc(C(=O)COc2ccccc2[N+](=O)[O-])c(C)n1-c1cccc(S(=O)(=O)N2CCOCC2)c1`, with 21.2%. Then `Cc1cc(C(=O)N/N=C/c2cc([N+](=O)[O-])cc(C)c2O)n[nH]1`, with 72.6% (active). Then `Cc1ccc(NC(=O)c2nc[nH]c2C(=O)N[C@@H](CCCCNC(=O)OC(C)(C)C)C(=O)OC(C)(C)C)cc1`, with 83.9% (active). Consider `Cc1ccc2c(c1)-c1c(ssc1=S)C(C)(C)N2C(=O)CN1C(=O)c2ccccc2C1=O`, for which the inhibition is 2.45%.

On to `CCOC1=C2CN(S(=O)(=O)c3ccc(C)cc3)[C@H](c3cccs3)C[C@H]2[C@H]2C(=O)N(c3ccccc3)C(=O)[C@H]2C1`, for which the inhibition is 33%. Then `O=C(Nc1ccc2ccccc2c1)/C(=C/c1cccc(Br)c1)NC(=O)c1ccco1`, with 27.6%; and `COCCNC(=O)CCCn1c(=O)c2ccccc2n(Cc2cccc([N+](=O)[O-])c2)c1=O`, with 37.5% (active); and `Nc1c(-c2cccc(Cl)c2)cnn1-c1cccc([N+](=O)[O-])c1`, with 48.9% (active).

For `CCCN1Cc2cccc(C(=O)Nc3ccc(S(=O)(=O)N4CCCCCC4)cc3)c2C1=O`, the inhibition was 0.41%. Then `CCOC(=O)N1CCN(Cc2nc3ccc([N+](=O)[O-])cc3c(=O)n2-c2cccc(OC)c2)CC1`, with 76.1% (active); and `Cc1sc2nc(-c3ccccc3F)oc(=O)c2c1C`, with 6.55%.

`O=C1OCCN1C(=O)[C@H]1[C@H](c2ccc(Cl)cc2)C(c2cccc(Cl)c2)=NN1c1ccc(Br)cc1`: the inhibition was 15.5%. Turning to `O=C(Nc1cccc(Cl)c1)c1cc([N+](=O)[O-])ccc1N1CCN(CCO)CC1`, the inhibition was 66.5% (active). Then `CC1(C)CC(=O)c2c(n(S(=O)(=O)c3ccccc3)c3ccc(NS(=O)(=O)c4ccccc4)cc23)C1`, with 19.9%; and `Cc1cccc(NC(=O)c2cc([N+](=O)[O-])ccc2N2CCN(C)CC2)c1`, with 54% (active); and `O=[N+]([O-])c1ccc(CN2CC(N3CCC(c4ccccc4)CC3)CS2(=O)=O)cc1` (stereo unspecified), with 22.4%. In the case of `COc1ccc2nc(Nc3nc4cc5c(cc4s3)OCCO5)sc2c1`, the inhibition was 17.9%. Then `COc1ccccc1C1CC(=O)n2c(nc(-c3ccccc3)c2-c2ccccc2)S1` (stereo unspecified), with 0.79%; and `Cc1ccc(C)c(NC(=O)CSc2nc3c(oc4ccccc43)c(=O)n2-c2ccccc2)c1`, with 31.1%. Then `Cc1cccc(CS(=O)(=O)c2ncc(Cl)c(C(=O)Nc3ccc(F)cc3)n2)c1`, with 53.2% (active). Consider `CCOc1ccc(Nc2nc(Cl)nc(N3CCN(c4ccc(OC)cc4)CC3)n2)cc1`, for which the inhibition was 12.5%. Then `Cc1nc2c(OCc3ccc(Cl)cc3Cl)cccn2c1N(C)CC1CC1`, with 50% (active); and `COc1ccc(NS(=O)(=O)c2cc(NC(=O)/C=C/c3cc(OC)c(OC)c(OC)c3)ccc2N2CCCCC2)cc1`, with 19.7%. Then `Cc1cccc([C@@H]2[C@@H]3C(=O)N(Cc4ccccc4)C(=O)[C@@H]3[C@]3(Cc4ccc(Cl)cc4)C(=O)N(c4cccc(Cl)c4)C(=O)N23)c1`, with 11.9%; and `CC(C=Cc1ccccc1)=NNS(=O)(=O)c1ccc([N+](=O)[O-])cc1`, with 71.2% (active); and `Cc1cccc(N2C(=O)N3[C@H](c4ccc(F)cc4)[C@@H]4C(=O)N(C5CCCCC5)C(=O)[C@@H]4[C@]3(Cc3ccccc3)C2=O)c1`, with 10.1%. Then `CCN(C(=O)CSc1ncnc2c1cnn2-c1ccccc1)C1CCS(=O)(=O)C1` (stereo unspecified), with 69.8% (active). Regarding `O=C(Nc1ccc(OC(F)(F)F)cc1)c1ccc2c(c1)no[n+]2[O-]`, the inhibition is 14.6%. Then `O=c1ccc2c(-c3ccccc3S(=O)(=O)O)c3ccc(O)c(O)c3oc-2c1O`, with 56.1% (active).
